Source: PubChem
The list is not random: actives were taken first. Their share in the collection is about 12%.
BAZ2B block: BAZ2B (human) inhibition; 360,000 compounds, 4.4% hits; Q9UIF8; Potency, µM (highest dose often 114 µM), for inactives: top-dose activity change, negative = inhibition, actives largely listed as inhibitors; AlphaScreen BAZ2B-H3K14Ac peptide displacement; further: on the % scale 0 is the no-effect control and ±100 the full control effect; nearly all actives have a fitted effect of over 60% in size
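BAZ2B 50 nM plus b-H3(5-23)K14Ac 50 nM, PBS pH 7.4/0.01% Tween-20, 30 min RT; compound added (max 110 uM), 30 min RT; streptavidin donor/Ni-chelate acceptor beads 10 ug/mL final, 20 min dark; AlphaScreen read.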
HP1b chromo inh: HP1-beta chromodomain-methylated histone interaction inhibition; AlphaScreen HP1-beta / biotin-H3K9me3 peptide binding; Potency, µM (top dose mostly 114 µM), inactives show at the top dose activity change, negative = inhibition, hits mostly inhibitors; 390,000 compounds, 0.56% hits; AID 540317; further: nearly all actives have a fitted effect of over 70% in size
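HP1-beta protein (50 nM final) preincubated 30 min at room temperature with biotinylated H3(1-18)K9me3 peptide (50 nM) in PBS pH 7.4, 0.01% Tween-20, then compound added for 30 min. AlphaScreen streptavidin donor/nickel chelate acceptor beads (10 ug/mL final), 30 min dark, luminescence read.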
L3MBTL1 inh: inhibitors of human L3MBTL1. 230,000 compounds, 0.66% hits. Q9Y468. AlphaScreen L3MBTL1–H3K9me1 peptide binding. Potency, µM (series often up to 57.1 µM), for inactives: at the highest dose activity, negative = inhibition, usual class: inhibitors; further: on the % scale 0 is the no-effect control and ±100 the full control effect; nearly all actives have a fitted effect of over 60% in size
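L3MBTL1 (50 nM) pre-complexed 30 min with biotinylated H3(1-15)K9me1 peptide (75 nM), then compounds added for 30 min at room temperature; AlphaScreen streptavidin donor/nickel chelate acceptor beads (10 ug/mL final) read after 30 min dark incubation.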
Sfp inh: inhibitors of Bacillus subtilis Sfp phosphopantetheinyl transferase | Potency, µM, inactives show largest response in the series, negative = inhibition, hits mostly inhibitors | 310,000 compounds, 3.5% hits | AID 1490 | Q9F4F7 | Biochemical Sfp PPTase activity, qHTS;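 further: the enzyme is Sfp with the accession as filed and its product quenches rhodamine fluorescence; 0% = enzyme reaction without inhibitor and -100% = no enzyme wells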
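Step 1, compound plus 15 nM Sfp-PPTase, 15 min, room temperature. Step 2, add rhodamine-CoA (5 uM) and BHQ-2-YbbR (12.5 uM). Step 3, read 525/598 nm fluorescence at 0 and 30 min.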
G9a block: G9a (human) methyltransferase inhibition. 350,000 compounds, 8.8% hits. Potency, µM (series often up to 102 µM), inactives show top-dose activity, negative = inhibition, actives largely listed as inhibitors. G9a H3K9 monomethylation, AlphaScreen, 2 h; further: on the % scale 0 is the no-effect control and ±100 the full control effect; nearly all actives have a fitted effect of over 75% in size
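AlphaScreen read-out: biotin-H3K9 peptide (500 nM) methylation by 20 nM enzyme with 20 uM SAM, 2 h at room temperature after 15 min compound preincubation; anti-monomethyl H3K9 antibody plus donor/acceptor beads, 10 min dark.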
JMJD2A Tudor inh: JMJD2A Tudor domain (human) inhibition. AlphaScreen JMJD2A-Tudor / H3K4me3 peptide binding. Potency, µM (top dose mostly 114 µM), inactives show top-dose activity change, negative = inhibition, usual class: inhibitors. 390,000 compounds, 4.4% hits; further: on the % scale 0 is the no-effect control and ±100 the full control effect; nearly all actives have a fitted effect of over 50% in size
Active calls of the source: *; ? = inconclusive; . = not tested or not shown; [ ] = remark or other dose. The call rests on the fitted dose curve; in most records, active means well fitted curve in the direction sought with a large enough effect; inconclusive means small, poorly fitted or top-dose-only effect, or another doubt; inactive means no such curve, though single readings can be large; an effect the other way counts as inactive or inconclusive. Potency means the concentration at half of the fitted maximal effect.

SMILES	BAZ2B block	HP1b chromo inh	L3MBTL1 inh	Sfp inh	G9a block	JMJD2A Tudor inh
CCC(=O)Nc1nnc(SCC(=O)c2ccc3c(c2)Cc2ccccc2-3)s1	4%	17%	7%	56µM*	?	-15%
CCc1ccccc1NC(=O)C(=O)c1cc(C)n(-c2ccccc2F)c1C	-31%	35%	.	.	-29%[59 µM]	-11%
COc1ccc(C(CC(=O)NCc2ccccc2)N2Cc3ccccc3C2=O)cc1 (configuration not stated)	1%	69%	.	.	8%[59 µM]	-12%
COc1ccc(C2=Nn3c(nnc3-c3cccc(OC)c3)SC2)cc1	.	.	.	?	.	-26%
CCN1CCN(c2cc(=O)n(C3CCCCC3)c(=O)[nH]2)CC1	11%	58%	-15%	20%	50µM*	8%
O=C(Nc1ccc(F)cc1)c1cc(-c2ccccn2)nc2c(Cl)cccc12	-1%	25%	.	-1%	.	9%
C/C(=N\NC(=O)c1c[nH]c2ccccc12)c1ccc(C)o1	-8%	39%	.	-5%	-6%	-18%
S=c1[nH]nc(-c2ccccn2)n1/N=C/c1ccc(-c2ccccc2Cl)o1	25µM*	?	.	-6%	1.1µM*	28µM*
COc1cccc(C2=NN(C(=O)c3ccco3)C(c3ccco3)C2)c1 (configuration not stated)	?	0%	.	50µM*	45µM*	-33%
O=C1/C(=C/c2ccncc2)SC(=S)N1C1CCS(=O)(=O)C1 (configuration not stated)	4%	11%	2%	50µM*	?	-5%
Fc1ccc(CSc2ccc(-c3ccc4c(c3)OCO4)nn2)cc1	3%	29%	1%	3%	-3%	-2%
Cc1ccccc1-c1cc(C(=O)N2CCCC2)c2ccccc2n1	-20%	8%	.	-5%	40µM*	-12%
Cc1ccccc1NC(=O)COc1coc(CN2CCCc3ccccc32)cc1=O	50µM*	6%	-7%	.	50µM*	?
Cc1cc(C2=NNC(=NC3CC3)SC2)c(C)n1Cc1ccco1	?	-21%	5%	?	25µM*	?
COc1ccccc1N1CCN(/N=C\c2cccnc2)CC1	79µM*	17%	-5%	?	40µM*	?
O=C(O)c1ccc(N/N=C/c2cccc3cccnc23)cc1	71µM*	87%	.	-4%	.	-5%[11.4 µM]
Cc1cc(C(F)F)n2nc(C(=O)Nc3cccc(Cl)c3C)nc2n1	-2%	30%	.	.	9%[59 µM]	-4%
Cc1cccc(/N=C/c2c(C)[nH]n(-c3ccccc3)c2=O)n1	?	42%	-4%	12%	?	-3%[11.4 µM]
COc1ccccc1CN1C(=O)[C@H]2Cc3c([nH]c4ccccc34)C(C)(C)N2C1=O	.	40%	.	.	.	-22%
COc1ccc(C(=O)N/C(=C\c2cc(OC)c(OC)cc2[N+](=O)[O-])C(=O)NCC(=O)O)cc1	-8%	21%	10%	2%	.	-10%
CCN(C=NC1=NN(c2cccc(C(F)(F)F)c2)CC1)CC	50µM*	?	-2%	4%	?	50µM*
Cc1c(S(=O)(=O)c2ccccn2)c(N)n(Cc2cccc(Cl)c2)c1C	-30%	37%	-25%	?	28µM*	-25%
c1cn2cc(CN3CCOCC3)nc2s1	6%	15%	6%	-8%	-42%[59 µM]	-17%
CN(C)C(=O)c1ccc(-c2cncnc2Nc2ccc(F)cc2)cc1	.	.	.	-14%	-5%[0.501 µM]	.
CCN1C(=O)/C(=C/c2nc3ccccc3c(=O)[nH]2)c2ccccc21	-29%	13%	8%	-1%	-2%[59 µM]	-8%
SMILES	BAZ2B block	HP1b chromo inh	L3MBTL1 inh	Sfp inh	G9a block	JMJD2A Tudor inh
CCCn1nnnc1NC(=O)c1cc(Br)ccc1OC	?	20%	1%	6%	25µM*	-12%
Cc1ccc(C)c(Cn2c(C3CC(=O)N(c4ccccc4C)C3)nc3ccccc32)c1 (configuration not stated)	?	21%	.	.	-24%[59 µM]	-15%
O=C(NC(=S)N1CCCCC1CO)c1cccs1 (configuration not stated)	.	-32%	-9%	.	.	2.8µM*
O=C(Cc1ccccc1)NNS(=O)(=O)c1ccc(F)cc1	-15%	29%	-3%	8%	3%	-10%
Cc1cc(S(=O)(=O)Nc2cccc(C(=O)O)c2)c(C)c(S(=O)(=O)c2ccccc2)c1	4%	45%	.	.	0%[59 µM]	-11%
CCC(C)[C@H]1CNCCN1CCc1cc(C(F)(F)F)cc(C(F)(F)F)c1 (some centres not stated)	50µM*	26%	-5%	.	-19%[2.33 µM]	-35%
